Tb PYK inh = inhibitors of Trypanosoma brucei pyruvate kinase | Q57TT1 | TbPYK enzyme, Kinase-Glo Plus ATP luminescence, 45 min | Potency, µM (top dose mostly 76.8 µM), for the others: at the highest dose activity, negative = inhibition, hits mostly inhibitors | hit rate 0.12% among 410,000; further: potency means the concentration at half of the fitted maximal effect; on the % scale 0 is the no-effect control and ±100 the full control effect; nearly all actives have a fitted effect of over 50% in size
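Enzyme and substrate buffer are dispensed first and compound is pin-transferred. ADP at 130 uM final then starts the reaction, which runs 45 min at room temperature. Detection reagent is added for 10 min before luminescence is imaged.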
RE007 growth inh = less growth of the S. pombe RE007 Vpr strain; S. pombe RE007 Vpr strain, BacTiter-Glo ATP luminescence, 24 h; Potency, µM (doses to about 92.2 µM), for the others: at the top dose activity change, negative = less growth, actives largely listed as inhibitors; hit rate 0.21% among 360,000; AID 651644; active means well fitted falling curve with a large enough effect; inconclusive means small, poorly fitted or top-dose-only effect; inactive means no such curve, though single readings can be large or run the other way; further: potency means the concentration at half of the fitted maximal effect; on the % scale 0 is the no-effect control and ±100 the full control effect; nearly all actives have a fitted effect of over 50% in size
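Fission yeast strain RE007, carrying one chromosomally integrated HIV-1 vpr copy, was seeded at OD 0.01 in PMG+AL medium with 23 nL pinned compound. After 24 h at 30 °C and 99% humidity, viability was read by BacTiter-Glo luminescence.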
Shiga inhibitor = inhibitors of Shiga toxin in Vero cells; Vero cells, Shiga toxin protein synthesis inhibition reporter; inhibition, % at 38.7 µM; hit rate 9.2% among 290,000; AID 2315; in the data active means inhibition mostly above about 28%, no sharp cut-off; inactive means mostly below about 43%; further: 0% is about no effect
FBPA Giardia inh = inhibitors of Giardia lamblia fructose-1,6-bisphosphate aldolase | A8B2U2 | purified Giardia FBPA | Potency, µM (series often up to 59.6 µM), for inactives: at the highest dose activity, negative = inhibition, actives largely listed as inhibitors | hit rate 0.71% among 290,000; further: potency means the concentration at half of the fitted maximal effect; on the % scale 0 is the no-effect control and ±100 the full control effect; nearly all actives have a fitted effect of over 55% in size
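40 nM FBPA preincubated 10 min at RT with compound (up to 57.5 uM final), then substrate plus GAPDH/TPI/NAD/arsenate coupling and diaphorase/resazurin added. Fluorescence read after 20 min at RT, 525/598 nm.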
LmPK inh = inhibitors of Leishmania mexicana pyruvate kinase. hit rate 0.37% among 290,000. Potency, µM (titrated, usually from 57.5 µM), without a hit: at the top dose activity change, negative = inhibition, actives largely listed as inhibitors. Q27686. purified LmPK, Kinase-Glo ATP luminescence, 1 h; further: potency means the concentration at half of the fitted maximal effect; on the % scale 0 is the no-effect control and ±100 the full control effect
Target sequence (Q27686 whole entry, looked up): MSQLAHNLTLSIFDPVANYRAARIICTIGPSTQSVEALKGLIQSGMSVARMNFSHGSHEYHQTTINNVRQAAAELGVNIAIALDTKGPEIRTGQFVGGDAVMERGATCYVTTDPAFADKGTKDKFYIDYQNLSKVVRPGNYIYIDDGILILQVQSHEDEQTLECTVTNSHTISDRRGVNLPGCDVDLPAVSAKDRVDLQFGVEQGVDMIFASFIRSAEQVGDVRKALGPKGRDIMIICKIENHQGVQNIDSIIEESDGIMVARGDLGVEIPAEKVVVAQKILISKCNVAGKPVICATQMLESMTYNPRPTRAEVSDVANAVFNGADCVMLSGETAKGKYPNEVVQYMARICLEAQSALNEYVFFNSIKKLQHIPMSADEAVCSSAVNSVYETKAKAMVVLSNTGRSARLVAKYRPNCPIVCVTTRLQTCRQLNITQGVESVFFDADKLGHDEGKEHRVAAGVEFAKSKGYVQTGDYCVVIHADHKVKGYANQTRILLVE
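Pyruvate kinase activity monitored as ATP production (luciferase luminescence). Conditions: 0.1 nM enzyme, 0.5 mM PEP, 0.1 mM ADP, 1 h, RT; normalized against uninhibited and no-enzyme wells.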
CHX counter = counter-screen for Shiga toxin inhibitors: cycloheximide protein synthesis inhibition. cell reporter, cycloheximide protein synthesis inhibition counterscreen. max response, %. hit rate 12% among 300,000. AID 2314; in the data active means max response mostly above about 13%, no sharp cut-off; inactive means mostly below about 14%; further: read at 38.3 µM for the half of the compounds with a filed dose; 0% is about no effect
* marks the source's active call; other numbers are inactive results; i = inactive; ? = inconclusive; . = no result given; [ ] = dose if it differs, or a comment. The entries come from a sample that favours hits as a whole. Unless noted, the call rests on the fitted dose curve; in most records, active means well fitted curve in the direction sought with a large enough effect; inconclusive means small, poorly fitted or top-dose-only effect, or another doubt; inactive means no such curve, though single readings can be large; an effect the other way counts as inactive or inconclusive.

SMILES | Tb PYK inh | RE007 growth inh | Shiga inhibitor | FBPA Giardia inh | LmPK inh | CHX counter
Oc1ccc2ccccc2c1C1Nc2cccc3cccc(c23)N1 | -1% | 23% | -13 | -29% | 4% | 0
CSc1ccccc1NC(=O)Nc1ccccc1Cl | -14% | -16% | 38 | -6% | 2% | 24*
Fc1ccccc1-c1n[nH]c(=S)n1Cc1ccccc1 | ? | -11% | -4 | 24% | ? | -3
CCc1ccc(N=C2N=C(N)c3ccccc32)cc1 | 2% | -11% | 54* | -4% | -6% | 32*
COc1ccc2ccccc2c1/C=N/Nc1cccc(C(=O)O)c1 | -5% | -9% | 134* | -9% | -6% | 72*
CN1CCN(C(=S)NC(=O)c2ccc(C(C)(C)C)cc2)CC1 | ? | 6% | -8 | -19% | -7% | -2
C=CCNC(=O)c1scc2c1CCCC2 | 2% | -26% | 52 | -12% | -10% | 16*
CCOC(=O)COc1ccc([N+](=O)[O-])cc1-c1ccnc2cc(-c3ccc(C)cc3)nn12 | -2% | . | . | . | . | .
Cc1ccc(-c2n[nH]c(=S)n2C)cc1 | -18% | 15% | -14 | -8% | 1% | -4
Cc1ccc(-c2ccc(CCC(=O)O)n2CC2CCCO2)cc1 (stereo unspecified) | -8% | -12% | -22 | 12% | 1% | 14*
CCC(C)NC(=O)c1ccc(CSCc2ccccc2Cl)o1 (stereo unspecified) | -11% | 9% | 29 | -12% | 5% | 23*
COc1cc(C)c(C(=O)Oc2cc(C)c(C(=O)O)c(O)c2)c(O)c1 | -1% | 11% | 25 | 11% | 9% | -2
O=C(CN1CCN(c2ccccc2O)CC1)Nc1ccnn1C1CCCC1 | 1% | 4% | . | . | . | .
O=C(Nc1ccc(OC(F)(F)F)cc1)Nc1cccnc1 | 2% | 6% | 70* | 1% | -21% | 32*
Fc1ccc(-c2n[nH]c(=S)n2Cc2ccccc2)cc1 | ? | 12% | -10 | 21% | -27% | -9
Cc1n[nH]c(C)c1N=Nc1ccc(Br)cc1 | 0% | ? | 51 | -1% | -2% | 27*
Cc1oc(-c2ccc(C(=O)NCc3ccc(Cl)cc3)cc2)nc1CS(=O)(=O)c1ccccc1 | -14% | . | . | . | . | .
CCN(CC)c1ccc(C2Nc3cccc4cccc(c34)N2)c(O)c1 | -9% | 14% | 51* | ? | 0% | 27*
Cn1nnnc1SCc1nc2ccccc2[nH]1 | 2% | -23% | 62 | 0% | -2% | 34*
CC(C)Oc1ccc(CCc2n[nH]c(=S)n2-c2ccccc2)cc1 | ? | 7% | -18 | 4% | 14µM* | -3
Nc1nc2ccc(Cc3ccncc3)cc2s1 | -31% | 1% | 78* | 14% | -4% | 20*
COc1cccc(CC(NC(C)=O)C(=O)NC2CCN(C(=O)c3ccc(Cl)cc3)CC2)c1OC (stereo unspecified) | -20% | -6% | -3 | . | 0% | -5
O=C(N/N=C/c1ccco1)c1cccc(NC(=O)c2cccc(Cl)c2)c1 | -1% | 17% | 81* | 1% | 1% | 41*
Cc1cccc(N=Nc2cnc(N)s2)c1 | -9% | 8% | 49* | 0% | -3% | 47*
O=S(=O)(c1ccccc1)N1c2cc(Cl)ccc2Oc2nc3ccccc3nc21 | 2% | -7% | 94* | -5% | 0% | 65*
SMILES | Tb PYK inh | RE007 growth inh | Shiga inhibitor | FBPA Giardia inh | LmPK inh | CHX counter
COc1ccc(-n2nc(-c3ccc(C)cc3)c3cnc4cc(F)c(F)cc4c32)cc1 | 2% | . | . | . | . | .
O=[N+]([O-])c1cc([N+](=O)[O-])c2nonc2c1Nc1ccc(O)cc1 | -13% | 8% | -5 | -26% | -16% | -1
CCC(C=C[C@@H]1OC(=O)C=C[C@H]1C)=C[C@H](C)CC=CC(C)=C[C@@H](C)C(=O)[C@@H](C)[C@H](O)[C@@H](C)CC(C)=CC(=O)O | . | . | i | ? | . | 6
CS(=O)(=O)N(CC(=O)NC1CCCC1)c1ccc(Oc2ccccc2)cc1 | -5% | -7% | 32 | -4% | -1% | 2
O=C(NCCc1ccc(Cl)cc1)c1ccc(Br)s1 | 3% | 5% | 55* | -1% | 8% | 45*
O=C(NCCc1ccccc1)c1ccncc1 | . | . | 95* | 8% | -2% | 32*
CC(C)(C)c1ccc(C(=O)N2CCC2(C)C(=O)NS(=O)(=O)c2ccccc2Cl)cc1 (stereo unspecified) | 4% | -8%[18.4 µM] | . | . | . | .
OCCCn1c(-c2ccccc2)n[nH]c1=S | -20% | -19% | 37* | 4% | -1% | 21*
COc1ccc2oc(=Nc3ccccc3)c(-c3nc4ccccc4[nH]3)cc2c1 | -13% | . | 71* | 2% | -8% | 59*
COc1ccc(NS(=O)(=O)c2ccc3c(c2)CCN3C(=O)CCC(=O)O)cc1OC | -3% | 8% | 64* | -10% | 0% | 33*
O=C(N/N=C/c1ccc(F)cc1)c1sccc1OCc1ccc(F)cc1 | -1% | 1% | 51 | 5% | 1% | 13
Cc1ccc2nc(SCC(=O)N/N=C/c3ccco3)cc(C)c2c1 | 1% | 25% | 8 | ? | 12% | 1
COc1ccc(C)cc1-n1c(C)cc(C=O)c1C | 1% | 1% | -8 | -15% | 6% | 3
Nc1ccc2nc(N)sc2c1 | 6% | 32% | . | . | . | .
Cn1c(=O)[nH]c(=O)c2c1nc(Br)n2Cc1ccc(Cl)cc1 | -8% | 15% | . | . | . | .
COc1ccc(-c2nc3ccccc3nc2-c2ccc(OC)cc2)cc1 | -5% | -7% | -2 | 12% | -2% | -4
O=C(O)c1cc(-c2ccccc2)n(-c2ccc(F)cc2)n1 | 3% | -6% | -2 | -8% | 7% | -3
O=C(NCc1ccccc1)c1ncn(Cc2ccccc2)c1C(=O)NCc1ccccc1 | -7% | 12% | . | . | . | .
O=C(c1ccccc1)c1c(-c2ccccc2)[nH]n(-c2ccccc2)c(=O)c1=O | -1% | 28% | . | . | . | .
CC(=O)Nc1ccc2nc(-c3cccnc3)[nH]c2c1 | 0% | -4% | 19 | -3% | -3% | 10
c1ccc(SCc2nc3ccccc3[nH]2)nc1 | 5% | -5% | 60* | -10% | -2% | 26*
CC(CC(=O)Nc1ncc([N+](=O)[O-])s1)c1ccccc1 (stereo unspecified) | -9% | ? | 87* | -6% | 10% | 26*
Cc1c(N2CCCCC2)[nH]c2ccccc12 | -1% | -28% | . | . | . | .
CCOc1ccc(OCC)c(NC(=O)CCS(=O)(=O)c2ccc(Br)s2)c1 | 0% | -9% | 33 | 5% | 8% | 15*
